Data published in PubChem BioAssay (NCATS).
Inconclusive results are not listed. Calls of active or inactive are those of the source. Unless noted, the call rests on the fitted dose curve; in most records, active means well fitted curve in the direction sought with a large enough effect; inconclusive means small, poorly fitted or top-dose-only effect, or another doubt; inactive means no such curve, though single readings can be large; an effect the other way counts as inactive or inconclusive.

Columns and labels:
[1] = molecular target: Lysosomal acid glucosylceramidase (Homo sapiens) (UniProt P04062); experiment: Glucocerebrosidase-p2 (AID 348; in the data active means potency below about 10 µM; further: potency means the concentration at half of the fitted maximal effect); settings: purified GBA, blue fluorogenic substrate, 40 min
In short: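 Normal human glucocerebrosidase (0.2 nM) with blue fluorogenic substrate (80 uM final) in citrate/phosphate pH 5.9 with 10mM sodium taurocholate, 0.01% tween-20; 40 min RT, NaOH/glycine stop; fluorescence Ex 365/Em 440; AC50 from a titration from 0.6 nM upwards.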

[2] = AP1 Signaling Pathway (AID 357; active means well fitted curve in either direction with a large enough effect, not every such curve was filed as active;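 further: ME-180 reporter cells stimulated with EGF at its EC50 level; on the % scale 0 is the no-effect control and ±100 the full control effect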); settings: ME-180 AP-1-bla reporter, EGF-induced, beta-lactamase ratio, 5 h; at 7.69 µM (top of the series) unless noted
In short: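 AP-1-bla ME-180 cells, Opti-MEM + 0.5% dialyzed FBS, plated overnight 37 °C. Cpd titration + EC50 EGF, 5 h 37 °C. CCF4 2.5 h RT; ex 405, em 460/530 ratio → %activity, AC50.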

[3] = molecular target: Cytochrome P450 1A2 (Homo sapiens) (UniProt P05177); experiment: p450-cyp1a2 (AID 410; calls by dose curve; further: potency means the concentration at half of the fitted maximal effect;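 on activity change, negative = inhibition: -100% = full effect of reference inhibitor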); settings: recombinant CYP1A2, luciferin-ME demethylation, luminescence; series mostly up to 57 µM
In short: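 O-Demethylation of luciferin 6' methyl ether by human CYP1A2 is monitored as luciferase luminescence. Substrate sits at Km (100uM); enzyme is 20nM. Values are scaled to 57 uM furafylline as maximal inhibition.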

[4] = NFAT Signaling Pathway (AID 444; active means well fitted curve in either direction with a large enough effect, not every such curve was filed as active;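 further: carbachol stimulus at about its EC50 of 1 µM final; on the % scale 0 is the no-effect control and ±100 the full control effect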); settings: Jurkat NFAT-bla M1, carbachol, beta-lactamase ratio, 5 h; at 7.69 µM (top of the series) unless noted
In short: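 Jurkat cells carrying an NFAT-driven β-lactamase reporter and co-transfected muscarinic M1 receptor were treated with compound plus carbachol (1 uM final, an EC50 level) for 5 h at 37 °C. CCF4 loading followed for 1 h at RT; 460/530 nm ratio gave %activity.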

[5] = Stat Signaling Pathway (AID 446; active means well fitted curve in either direction with a large enough effect, not every such curve was filed as active;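 further: ME-180 cervical cancer cells given 40 pM IL-6 alongside compound; SIE-controlled beta-lactamase reporter measured as 460/530 nm FRET emission ratio; on the % scale 0 is the no-effect control and ±100 the full control effect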); settings: ME-180 (cervical carcinoma) SIE beta-lactamase reporter, IL-6 stimulated, 5 h; at 7.69 µM (top of the series) unless noted
In short: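 Emission at 460 and 530 nm (excitation 405 nm) reports SIE-controlled beta-lactamase in ME-180 cells. Cells received compound with 40 pM IL-6 for 5 hrs at 37 C; data scaled between 300 pM IL-6 and 125 nM JAK-inhibitor controls.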

[6] = molecular target: Glucocorticoid receptor (Homo sapiens) (UniProt P04150); experiment: GR-GFP Redistribution (AID 450;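 active means compounds whose dose series gives a full or clear partial fitted curve of increased nuclear translocation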; further: potency means the concentration at half of the fitted maximal effect); settings: U2OS GR-GFP nuclear translocation, laser cytometry, 2 h
[7] = molecular target: Glucocorticoid receptor (Homo sapiens) (UniProt P04150); experiment: GR-EFC Redistribution (AID 451; calls by dose curve; further: potency means the concentration at half of the fitted maximal effect); settings: CHO-K1 GR-EFC translocation, beta-gal luminescence, 2 h
In short: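 CHO-K1 cells stably expressing nuclear-localized β-gal enzyme acceptor and GR fused C-terminally to the enzyme donor fragment; ligand-driven nuclear translocation restores β-gal by complementation. Compounds titrated up to 46 uM final, 2 h at 37 °C; luminescence read.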

[8] = molecular target: Mitogen-activated protein kinase 10 (Mus musculus) (UniProt Q61831); experiment: JNK3 AlphaScreen Assay (AID 530; active means well fitted curve in either direction with a large enough effect, not every such curve was filed as active;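 further: kinase came from lysate of stimulated human HepG2 cells; signal reports phosphorylation of biotinylated GST-cJun 1-79 at Ser73 with 10 µM ATP; on the % scale 0 is the no-effect control and ±100 the full control effect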); settings: JNK3 lysate, c-Jun phosphorylation; series mostly up to 57.1 µM
In short: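 Phosphorylation of biotinylated GST-cJun(1-79) at Ser73 is measured by AlphaScreen proximity luminescence. Enzyme is JNK3 in HepG2 lysates activated with interleukin-1beta and tumor necrosis factor alpha; ATP is 10 uM final.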

[9] = molecular target: 3',5'-cyclic-AMP phosphodiesterase 4B (Homo sapiens) (UniProt Q07343); experiment: qHTS Assay for Inhibitors of PDE-IV (AID 607; active means well fitted activation curve with a large enough effect in the main read-out, with a control signal flat, not every such curve was filed as active; further: % of control where 0% means no effect); settings: HEK293 ACTOne CNG channel cells, membrane potential fluorescence; series mostly up to 22.9 µM
In short: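 The readout is membrane depolarisation from a cAMP-sensing CNG channel, detected with a potential dye at ex 535/em 590. Cells were HEK293-derived (endogenous PDE-IV) at 1000 cells/well, titrated up to 22.9 uM final.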

[10] = qHTS Assay for Lipid Storage Modulators (AID 1519; calls by dose curve); settings: Drosophila S3 cells, BODIPY lipid droplet/cell ratio, laser cytometry, cells loaded with oleic acid; for activity change, negative = inhibition: at 57.5 µM (top of the series)
In short: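 Cells seeded at 5,000 per well were treated with compounds over a concentration series and loaded with oleic acid (400 uM, as added). Lipid droplet fluorescence (488 nm excitation, 500-530 nm channel) was read by laser-scanning cytometry and normalized to 20 uM Triacsin C.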

[11] = molecular target: Dual specificity protein kinase CLK4 (Homo sapiens) (UniProt Q9HAZ1); experiment: qHTS Assay for Inhibitors of CDC-like Kinase 4 (Kinase-Glo Assay) (AID 1770); settings: recombinant Clk4, Kinase-Glo ATP depletion luminescence; series mostly up to 66.7 µM; further: nearly all actives have a fitted effect of over 65% in size; further: potency means the concentration at half of the fitted maximal effect
In short: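 Clk4 25 nM, RS peptide 100 uM, ATP 1 uM, pH 7.5 Tris, 10 mM MgCl2, 2.5 mM DTT; 4.5 h RT; ATP depletion read by Kinase-Glo luminescence.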

[12] = molecular target: Dual specificity protein kinase CLK4 (Homo sapiens) (UniProt Q9HAZ1); experiment: qHTS Assay for Inhibitors of CDC-like Kinase 4 (ADP-Glo Assay) (AID 1771); settings: recombinant CLK4, ADP-Glo luminescence; series mostly up to 80 µM; further: nearly all actives have a fitted effect of over 70% in size; further: potency means the concentration at half of the fitted maximal effect
In short: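 Compounds are pin-transferred onto substrate mix (100 uM RS peptide, 1 uM ATP), then 25 nM Clk4 is added. After 1 hr at room temperature, ADP-Glo reagent runs 45 min, detection reagent 30 min, then luminescence is read.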

[13] = molecular target: Dual specificity protein kinase CLK4 (Homo sapiens) (UniProt Q9HAZ1); experiment: qHTS Assay for Inhibitors of CDC-like Kinase 4 (ADP-FP Assay) (AID 1795); settings: Transcreener ADP fluorescence polarization; series mostly up to 50 µM; further: nearly all actives have a fitted effect of over 60% in size; further: potency means the concentration at half of the fitted maximal effect
In short: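 Kinase activity was followed as ADP output, converted from fluorescence polarization with a calibration curve. Reactions ran one hour at low ATP (1 uM) with RS peptide substrate.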

[14] = Primary qHTS for small molecule stabilizers of the endoplasmic reticulum resident proteome: Secreted ER Calcium Modulated Protein (SERCaMP) assay (AID 1508630); settings: SH-SY5Y GLuc-SERCaMP (Gaussia luciferase released on ER calcium loss) secretion, thapsigargin, luminescence; series mostly up to 38.4 µM; further: on the % scale 0 is the no-effect control and ±100 the full control effect
In short: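 The SH-SY5Y reporter protocol was run at 3 concentrations up to 38.3 uM (primary) or 11 concentrations (follow-up): 16 h compound, 100 nM thapsigargin for 4 h, then extracellular luciferase luminescence.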

[15] = molecular target: Cytochrome P450 3A4 (Homo sapiens) (UniProt P08684); experiment: qHTS Assay for Activators of Cytochrome P450 3A4 (AID 885); settings: recombinant CYP3A4, Luciferin-PPXE luminescence, 60 min; series mostly up to 57.1 µM; further: nearly all actives have a fitted effect of over 65% in size
In short: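 Activators are scored by enhanced luminescence from CYP3A4 conversion of luciferin-PPXE (25uM, equal to KM) to luciferin, after 60 min at RT with an NADPH-regenerating system.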

[16] = molecular target: Ubiquitin carboxyl-terminal hydrolase 1 (Homo sapiens) (UniProt O94782); experiment: Inhibitors of USP1/UAF1: Pilot qHTS (AID 504865); settings: purified USP1/UAF1, Ub-rhodamine cleavage fluorescence; series mostly up to 54.9 µM; further: nearly all actives have a fitted effect of over 35% in size; further: potency means the concentration at half of the fitted maximal effect
In short: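 Enzyme-free wells gave the negative control, while test wells held 1nM USP1/UAF1 preincubated with compound for 15 min at room temperature. Ub-Rho at 150nM final started the reaction, and fluorescence at 480/540 nm was recorded kinetically.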

[17] = molecular target: Cytochrome P450 3A4 (Homo sapiens) (UniProt P08684); experiment: qHTS Assay for Inhibitors and Substrates of Cytochrome P450 3A4 (AID 884); settings: recombinant CYP3A4, Luciferin-PPXE luminescence; series mostly up to 57.1 µM; further: potency means the concentration at half of the fitted maximal effect; nearly all actives have a fitted effect of over 50% in size
In short: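 Luminescent readout of luciferin produced by CYP3A4 (20 nM) dealkylation of Luciferin-PPXE, 25 uM (its KM). NADPH-driven reaction ran 60 min at RT after 10 min compound preincubation; data scaled to 57 uM ketoconazole as 100% inhibition.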

[18] = measured here: cell count channel max response
[19] = measured here: lipid channel max response

Chain of 3',5'-cyclic-AMP phosphodiesterase 4B (Homo sapiens) (Q07343 whole entry, looked up): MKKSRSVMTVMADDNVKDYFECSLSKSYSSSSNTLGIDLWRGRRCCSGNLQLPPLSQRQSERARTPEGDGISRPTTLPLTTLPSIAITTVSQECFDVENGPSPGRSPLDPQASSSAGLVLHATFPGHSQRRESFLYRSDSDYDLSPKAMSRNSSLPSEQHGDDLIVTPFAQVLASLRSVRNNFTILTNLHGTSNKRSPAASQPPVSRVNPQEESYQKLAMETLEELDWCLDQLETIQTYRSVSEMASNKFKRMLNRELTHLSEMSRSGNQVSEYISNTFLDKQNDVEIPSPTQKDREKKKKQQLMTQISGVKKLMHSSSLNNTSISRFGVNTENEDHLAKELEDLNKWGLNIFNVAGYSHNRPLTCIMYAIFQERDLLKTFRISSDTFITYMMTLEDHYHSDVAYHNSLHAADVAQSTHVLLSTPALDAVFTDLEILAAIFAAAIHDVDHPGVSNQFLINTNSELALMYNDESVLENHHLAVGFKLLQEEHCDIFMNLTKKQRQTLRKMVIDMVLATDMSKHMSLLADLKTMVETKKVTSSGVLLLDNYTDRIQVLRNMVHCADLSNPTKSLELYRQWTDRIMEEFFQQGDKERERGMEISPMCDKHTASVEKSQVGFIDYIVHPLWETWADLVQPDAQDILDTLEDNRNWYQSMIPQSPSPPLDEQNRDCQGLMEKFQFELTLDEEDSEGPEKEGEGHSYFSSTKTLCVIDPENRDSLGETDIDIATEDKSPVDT
Chain of Lysosomal acid glucosylceramidase (Homo sapiens) (P04062 whole entry, looked up): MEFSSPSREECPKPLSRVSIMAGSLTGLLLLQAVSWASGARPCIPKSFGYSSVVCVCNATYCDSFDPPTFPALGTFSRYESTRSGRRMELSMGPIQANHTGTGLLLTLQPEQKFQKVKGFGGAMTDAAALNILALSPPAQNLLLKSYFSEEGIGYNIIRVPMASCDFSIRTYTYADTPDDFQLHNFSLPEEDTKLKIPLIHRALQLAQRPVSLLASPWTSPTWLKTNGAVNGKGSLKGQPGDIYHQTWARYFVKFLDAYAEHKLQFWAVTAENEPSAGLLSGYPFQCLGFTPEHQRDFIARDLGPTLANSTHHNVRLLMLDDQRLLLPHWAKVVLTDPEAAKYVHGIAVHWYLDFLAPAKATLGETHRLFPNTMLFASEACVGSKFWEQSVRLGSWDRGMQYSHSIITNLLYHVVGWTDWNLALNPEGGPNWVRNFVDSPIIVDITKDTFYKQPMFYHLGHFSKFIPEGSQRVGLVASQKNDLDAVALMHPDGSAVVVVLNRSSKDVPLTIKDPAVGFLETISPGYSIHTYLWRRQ
Chain of Ubiquitin carboxyl-terminal hydrolase 1 (Homo sapiens) (O94782 whole entry, looked up): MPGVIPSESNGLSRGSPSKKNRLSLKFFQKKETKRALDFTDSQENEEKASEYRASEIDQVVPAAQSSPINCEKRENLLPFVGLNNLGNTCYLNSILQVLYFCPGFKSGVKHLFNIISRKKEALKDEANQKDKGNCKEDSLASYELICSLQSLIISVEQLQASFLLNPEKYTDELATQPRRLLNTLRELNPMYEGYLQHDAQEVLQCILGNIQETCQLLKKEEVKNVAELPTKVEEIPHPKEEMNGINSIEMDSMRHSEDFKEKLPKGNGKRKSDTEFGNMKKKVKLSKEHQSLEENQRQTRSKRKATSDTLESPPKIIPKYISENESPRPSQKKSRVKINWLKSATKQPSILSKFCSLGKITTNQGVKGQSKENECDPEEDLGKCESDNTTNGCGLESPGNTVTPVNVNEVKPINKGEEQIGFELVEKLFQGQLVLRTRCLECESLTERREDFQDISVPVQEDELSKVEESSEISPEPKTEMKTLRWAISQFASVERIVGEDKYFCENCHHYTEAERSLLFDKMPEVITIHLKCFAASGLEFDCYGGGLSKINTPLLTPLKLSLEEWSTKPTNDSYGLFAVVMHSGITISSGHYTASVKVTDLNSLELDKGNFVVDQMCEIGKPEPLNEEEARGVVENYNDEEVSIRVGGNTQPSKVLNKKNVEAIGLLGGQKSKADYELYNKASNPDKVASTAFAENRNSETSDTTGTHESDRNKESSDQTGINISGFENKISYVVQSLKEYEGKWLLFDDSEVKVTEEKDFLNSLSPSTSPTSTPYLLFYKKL
Chain of Glucocorticoid receptor (Homo sapiens) (P04150 whole entry, looked up, the tested form may be a part): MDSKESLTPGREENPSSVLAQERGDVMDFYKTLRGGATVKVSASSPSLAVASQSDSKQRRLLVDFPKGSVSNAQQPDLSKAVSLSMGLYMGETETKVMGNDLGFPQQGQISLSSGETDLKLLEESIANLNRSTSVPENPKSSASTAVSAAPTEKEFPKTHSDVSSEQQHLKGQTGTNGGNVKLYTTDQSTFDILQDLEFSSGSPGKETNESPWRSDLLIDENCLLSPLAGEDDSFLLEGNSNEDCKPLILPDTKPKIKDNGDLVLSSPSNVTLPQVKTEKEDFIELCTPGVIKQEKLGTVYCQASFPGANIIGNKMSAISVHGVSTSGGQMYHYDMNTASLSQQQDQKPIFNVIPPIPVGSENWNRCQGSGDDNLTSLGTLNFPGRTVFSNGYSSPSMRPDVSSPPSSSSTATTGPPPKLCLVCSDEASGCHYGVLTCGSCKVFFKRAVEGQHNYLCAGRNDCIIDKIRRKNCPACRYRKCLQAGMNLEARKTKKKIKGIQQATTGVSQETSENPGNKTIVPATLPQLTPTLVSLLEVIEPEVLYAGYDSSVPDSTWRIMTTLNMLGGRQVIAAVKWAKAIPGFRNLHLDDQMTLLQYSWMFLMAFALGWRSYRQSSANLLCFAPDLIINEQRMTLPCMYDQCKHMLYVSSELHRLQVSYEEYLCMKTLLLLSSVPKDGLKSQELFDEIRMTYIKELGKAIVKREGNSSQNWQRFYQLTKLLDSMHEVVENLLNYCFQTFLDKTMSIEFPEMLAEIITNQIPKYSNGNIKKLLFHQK
Chain of Cytochrome P450 1A2 (Homo sapiens) (P05177 whole entry, looked up): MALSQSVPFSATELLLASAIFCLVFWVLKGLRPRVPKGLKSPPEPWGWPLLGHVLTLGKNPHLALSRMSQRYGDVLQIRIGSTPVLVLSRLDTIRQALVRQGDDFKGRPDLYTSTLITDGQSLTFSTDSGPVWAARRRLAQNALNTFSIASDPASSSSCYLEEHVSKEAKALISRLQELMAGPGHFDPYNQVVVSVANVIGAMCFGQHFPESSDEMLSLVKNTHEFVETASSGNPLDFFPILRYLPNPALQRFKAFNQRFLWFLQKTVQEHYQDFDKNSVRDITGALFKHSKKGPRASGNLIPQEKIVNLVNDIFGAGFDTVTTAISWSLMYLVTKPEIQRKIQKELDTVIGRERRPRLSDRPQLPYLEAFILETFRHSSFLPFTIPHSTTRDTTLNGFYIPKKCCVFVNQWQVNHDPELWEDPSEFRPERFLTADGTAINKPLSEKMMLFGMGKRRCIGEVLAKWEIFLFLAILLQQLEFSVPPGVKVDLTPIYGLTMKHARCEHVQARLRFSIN
Chain of Cytochrome P450 3A4 (Homo sapiens) (P08684 whole entry, looked up): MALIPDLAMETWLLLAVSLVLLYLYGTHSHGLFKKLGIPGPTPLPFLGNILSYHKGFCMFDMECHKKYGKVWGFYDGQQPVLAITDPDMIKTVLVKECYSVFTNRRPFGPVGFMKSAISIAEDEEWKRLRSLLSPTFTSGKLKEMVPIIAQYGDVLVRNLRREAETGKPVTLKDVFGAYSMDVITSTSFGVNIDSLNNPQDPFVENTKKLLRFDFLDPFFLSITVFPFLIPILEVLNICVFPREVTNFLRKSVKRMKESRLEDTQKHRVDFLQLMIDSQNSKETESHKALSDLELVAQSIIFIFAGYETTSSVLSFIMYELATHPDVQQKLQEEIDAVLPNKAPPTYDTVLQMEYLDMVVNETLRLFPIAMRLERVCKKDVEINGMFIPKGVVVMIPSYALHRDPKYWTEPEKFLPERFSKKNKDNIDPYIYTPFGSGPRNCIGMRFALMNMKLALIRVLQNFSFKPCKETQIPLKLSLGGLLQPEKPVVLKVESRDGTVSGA
Chain of Dual specificity protein kinase CLK4 (Homo sapiens) (Q9HAZ1 whole entry, looked up): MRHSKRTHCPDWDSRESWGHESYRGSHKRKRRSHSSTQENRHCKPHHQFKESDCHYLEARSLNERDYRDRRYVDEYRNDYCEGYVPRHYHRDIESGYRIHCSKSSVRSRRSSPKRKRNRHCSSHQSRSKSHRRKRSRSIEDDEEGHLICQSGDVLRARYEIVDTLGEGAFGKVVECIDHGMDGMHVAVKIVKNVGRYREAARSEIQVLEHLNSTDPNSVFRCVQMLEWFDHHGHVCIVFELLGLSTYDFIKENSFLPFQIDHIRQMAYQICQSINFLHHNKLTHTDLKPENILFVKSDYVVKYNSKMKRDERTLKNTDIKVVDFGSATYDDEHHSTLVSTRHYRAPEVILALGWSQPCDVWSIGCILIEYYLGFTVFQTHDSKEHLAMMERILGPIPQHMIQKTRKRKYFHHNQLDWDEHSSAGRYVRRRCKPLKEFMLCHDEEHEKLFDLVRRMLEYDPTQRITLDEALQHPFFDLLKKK

Row | SMILES | Potency [1] | activity change, negative = inhibition [2] | Potency [3] | activity change, negative = inhibition [4] | activity, negative = inhibition [5] | Potency [6] | Potency [7] | outcome [8] | Potency [9] | activity change, negative = inhibition [10] | max response [10, 18] | max response [10, 19] | Potency [11] | Potency [12] | Potency [13] | Potency [14] | Potency [15] | Potency [16] | Potency [17]
1 | CCNc1ncc2nc(-c3ccc(F)cc3)c(=O)n(CCOC)c2n1 | > 11.4 µM (inactive) | -5.66% (inactive) | 2 µM (active) | -3.34% (inactive) | 10.5% (inactive) | > 9.22 µM (inactive) | > 46 µM (inactive) | inactive | inactive | 6.73% (inactive) | 22.2% | 28.8% | inactive | inactive | inactive | inactive | – | – | –
2 | COc1ccc(-n2c(=O)cnc3cnc(N(C)C)nc32)cc1 | > 11.4 µM (inactive) | -17.5% (inactive) | 5.01 µM (active) | 15.7% (inactive) | -7.93% (inactive) | > 9.22 µM (inactive) | > 46 µM (inactive) | inactive | inactive | 5.53% (inactive) | 17.5% | 21.2% | 11.2 µM (active) | 12.6 µM (active) | 11.2 µM (active) | inactive | inactive | – | –
3 | CCNc1ncc2ncc(=O)n(C3CC3)c2n1 | > 11.4 µM (inactive) | -20.4% (inactive) | 3.16 µM (active) | -6.86% (inactive) | -6.01% (inactive) | > 9.22 µM (inactive) | > 46 µM (inactive) | inactive | – | 3.55% (inactive) | 13.3% | 13.9% | 14.1 µM (active) | 11.2 µM (active) | 12.6 µM (active) | inactive | – | inactive | –
4 | COc1ncc2nc(C)c(=O)n(C3CC3)c2n1 | > 11.4 µM (inactive) | -5.11% (inactive) | 3.98 µM (active) | -4.48% (inactive) | -11.2% (inactive) | > 9.22 µM (inactive) | > 46 µM (inactive) | inactive | inactive | 4.19% (inactive) | 28.7% | 29.7% | inactive | inactive | inactive | inactive | inactive | inactive | –
5 | FC(F)(F)c1ccccc1-c1nccc(NCc2cccs2)n1 | > 11.4 µM (inactive) | 2% (inactive) | 1.26 µM (active) | -3.1% (inactive) | -15.9% (inactive) | > 46 µM (inactive) | > 46 µM (inactive) | inactive | – | 5.22% (inactive) | 6.69% | 8.2% | inactive | inactive | inactive | inactive | inactive | 11.2 µM (active) | 2 µM (active)
6 | CS(=O)(=O)Nc1cccc(-c2ccc3ncnc(N4CCNCC4)c3c2)c1 | > 11.4 µM (inactive) | -1.37% (inactive) | 12.6 µM (active) | 23.1% (inactive) | -16.8% (inactive) | > 46 µM (inactive) | > 46 µM (inactive) | inactive | inactive | 5.65% (inactive) | 18.2% | 22.6% | 6.31 µM (active) | 15.8 µM (active) | 5.01 µM (active) | inactive | inactive | inactive | –
7 | COc1ccc(-n2c(=O)c(C)nc3cnc(OC)nc32)cc1 | > 11.4 µM (inactive) | 13.3% (inactive) | inactive | 3.92% (inactive) | -15.2% (inactive) | > 9.22 µM (inactive) | > 46 µM (inactive) | inactive | inactive | 4.38% (inactive) | 12% | 18.2% | inactive | inactive | inactive | inactive | inactive | inactive | –
8 | COc1ccc(-c2nc3cnc(N4CCOCC4)nc3n(C[C@H]3CCCO3)c2=O)cc1 | > 11.4 µM (inactive) | 8.17% (inactive) | 5.01 µM (active) | 15.8% (inactive) | 9.41% (inactive) | > 9.22 µM (inactive) | > 46 µM (inactive) | inactive | inactive | 1.98% (inactive) | 4.58% | 6.82% | inactive | inactive | inactive | inactive | – | – | –
9 | CN1CCN(c2ncnc3ccc(-c4ccc5c(c4)OCO5)cc23)CC1 | > 11.4 µM (inactive) | -24.4% (inactive) | 2.51 µM (active) | -20.4% (inactive) | 6.89% (inactive) | > 46 µM (inactive) | > 46 µM (inactive) | inactive | inactive | 4.95% (inactive) | 4.86% | 5.74% | 0.282 µM (active) | 0.562 µM (active) | 0.158 µM (active) | inactive | inactive | inactive | 7.94 µM (active)
10 | COc1ccc(CNc2ccnc(-c3ccc4c(c3)OCO4)n2)c(OC)c1 | > 11.4 µM (inactive) | -15% (inactive) | 1.26 µM (active) | -5.96% (inactive) | -2.09% (inactive) | > 46 µM (inactive) | > 46 µM (inactive) | inactive | – | 4.67% (inactive) | 13.5% | 17.1% | inactive | inactive | inactive | inactive | inactive | inactive | –
11 | COc1ccc(-n2c(=O)c(-c3cccs3)nc3cnc(N(C)C)nc32)cc1 | > 11.4 µM (inactive) | -10.2% (inactive) | inactive | -4.88% (inactive) | -9.54% (inactive) | > 9.22 µM (inactive) | > 46 µM (inactive) | inactive | – | 7.83% (inactive) | 19% | 25.4% | inactive | inactive | inactive | inactive | – | inactive | –
